Measured values published in ChEMBL document CHEMBL3988442, “University of Dundee, Small-Polar-MMV Screening Library” (2021).

Legend:
[1] = biological target: T1, Aspartate--tRNA(Asp/Asn) ligase (Mycobacterium tuberculosis (strain ATCC 25618 / H37Rv)) (UniProt P9WFW3); assay: Assay for Asp RNA synthetase-1 from Mycobacterium tuberculosis; assay type: functional; design: scale not given: direction of the effect not stated beside the values; settings: 30 µM; note: in the data most compounds retested in dose-response had high values
T1 sequence (whole entry): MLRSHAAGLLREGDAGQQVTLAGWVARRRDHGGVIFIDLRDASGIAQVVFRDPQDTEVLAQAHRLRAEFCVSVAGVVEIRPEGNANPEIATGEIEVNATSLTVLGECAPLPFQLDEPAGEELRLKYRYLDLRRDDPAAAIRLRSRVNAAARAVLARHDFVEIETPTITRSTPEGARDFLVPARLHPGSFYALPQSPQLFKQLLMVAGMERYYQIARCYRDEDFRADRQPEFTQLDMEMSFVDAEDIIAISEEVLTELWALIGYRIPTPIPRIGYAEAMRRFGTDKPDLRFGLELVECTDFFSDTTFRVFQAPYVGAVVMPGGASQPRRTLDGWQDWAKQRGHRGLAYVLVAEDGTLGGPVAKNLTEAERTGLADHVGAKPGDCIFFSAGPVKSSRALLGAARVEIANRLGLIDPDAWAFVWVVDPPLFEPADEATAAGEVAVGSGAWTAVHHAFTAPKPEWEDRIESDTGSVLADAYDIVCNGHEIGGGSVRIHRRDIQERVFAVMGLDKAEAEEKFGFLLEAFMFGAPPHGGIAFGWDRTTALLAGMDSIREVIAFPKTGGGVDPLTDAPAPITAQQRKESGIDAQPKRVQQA

[2] = biological target: Shiga toxin 2 (Escherichia coli O157:H7) (UniProt P09385+P09386); assay: E. coli 0.157:H7 Shiga Toxin SOP - stx2 screening assay; assay type: functional; design: scale not given: direction of the effect not stated beside the values; settings: 30 µM

| Structure (SMILES) | Percent Effect [1] [%] | Percent Effect [2] [%] |
| --- | --- | --- |
| Cc1nonc1CC(=O)N1C[C@@H]2CC[C@H](C1)N(Cc1ccccc1)C2=O | 1.39 | 2.88 |
| Cc1nc(C)c(CC(=O)Nc2nnc(C)s2)c(=O)[nH]1 | -2.12 | 19 |
| CCc1nnc2n1CCN(C(=O)c1ccc(-c3ccco3)nc1C)C2 | -3.2 | -27.7 |
| Cc1nn(C)cc1-c1cc(C(F)(F)F)c2c(C)nn(CC(=O)O)c2n1 | 4.84 | 34.1 |
| CC(C)c1cc(N2CCN(c3ccc(O)cc3)CC2)n2nccc2n1 | -1.38 | 15 |
| CCOCC(O)CN1CCN(C(=O)c2cnc3n[nH]c(C)c3c2)CC1 (stereo not given) | 1.04 | 30.1 |
| Cc1cc(C)c(CNC(=O)NCC(c2ccccc2)N(C)C)c(=O)[nH]1 (stereo not given) | 4.47 | 23.9 |
| Cc1cccnc1CNc1cc(N2CCCC2CO)ncn1 (stereo not given) | -4.52 | -6.27 |
| Cc1csc(N2CCN(CCc3ccccn3)CC2C)n1 (stereo not given) | -6.27 | -7.75 |
| Cc1ccc(CN2CCC3(C2)C(=O)N(CC(C)C)c2ccccc23)s1 (stereo not given) | -0.155 | -42.5 |
| COCC1CN(Cc2cc(C)on2)Cc2cn(C)nc21 (stereo not given) | 1.83 | -2.41 |
| O=C1NCC2(CCCN(Cc3ccc(Cl)s3)C2)Oc2ccccc21 (stereo not given) | -6.49 | -53.7 |
| NC(=O)c1ccc2c(c1)nc1n2CCN(Cc2ccco2)C1 | 6.41 | -31.5 |
| O=C(NCCN1CCC(c2cccs2)CC1)c1ccccc1C(F)(F)F | -10.3 | -49.7 |
| Fc1ccc(-c2nnc(CN3CCOC(Cn4cncn4)C3)o2)cc1 (stereo not given) | 1.55 | -15.2 |
| Cc1cnn(CC2CN(Cc3cccc(OCC(N)=O)c3)CCO2)c1 (stereo not given) | -5.07 | 8.76 |
| Cc1ccccc1CN1CCN(Cc2nccn2C)CC1 | -1.8 | 13.3 |
| Cc1ccccc1CNC(=O)CN1CCN(Cc2nccn2C)CC1 | 8.88 | 6.67 |
| Cc1ncccc1O[C@H]1CCN(C(=O)Cc2cccs2)CC[C@@H]1O | -2.28 | -7.15 |
| CNC(=O)[C@H]1C[C@@H]2CN(S(=O)(=O)c3ccccc3)C[C@@H]2N1C(C)=O | 2.08 | -6.09 |
| CCOc1ccc(Cl)c(C(=O)NCc2ccc(C(=O)NC)cc2)n1 | -2.66 | 13 |
| CCN(CC)CCNC(=O)c1ccn(COc2cc(C)cc(C)c2)n1 | -3.4 | -48.5 |
| CCOCC1CN(Cc2ccoc2)Cc2nn(CC3CC3)cc21 (stereo not given) | 6.32 | -16.8 |
| Cn1cnnc1C1CCN(c2cncc(-n3cccn3)n2)CC1 | 0.324 | -33.6 |
| CC(C)c1ccc(OCn2ccc(C(=O)N3CCCC3)n2)cc1 | 5.38 | -13.8 |

| Structure (SMILES) | Percent Effect [1] [%] | Percent Effect [2] [%] |
| --- | --- | --- |
| COCc1cccc(C(=O)N2CCCCC2c2nccs2)c1 (stereo not given) | -3.8 | 18.2 |
| Cc1nc(Nc2ncccn2)cc(C2CCCN2CC(C)C)n1 (stereo not given) | -0.75 | 13.5 |
| CCN(c1ccc(C(=O)NCCCN2CCOCC2)cc1)S(=O)(=O)CC | 4.46 | -48.2 |
| CC(C)C(=O)NC1CCN(Cc2cccc3c2OCCO3)CC1 | -1.32 | 5.01 |
| CCn1cc(NC(=O)C2CCN(CC(=O)N3CCOCC3)CC2)cn1 | -3.23 | 21.6 |
| CC(C)c1ccc(C(O)Cn2c(=O)c(C#N)cn(C3CC3)c2=O)cc1 (stereo not given) | 2.61 | 14.3 |
| COCCC(=O)N1CCC2(CC1)CC(c1ccccc1)CN(C)C2 (stereo not given) | -3.3 | 17.5 |
| c1cc(CN2Cc3nnn(CC4CC4)c3C(COCC3CC3)C2)co1 (stereo not given) | -1.45 | -2.53 |
| COc1ccc(C(C)NC(=O)Cn2ccc(=O)n(C)c2=O)cc1OC (stereo not given) | 2.15 | -8.59 |
| CCc1ccccc1C(=O)N1CCN(S(C)(=O)=O)[C@@H](C)C1 | 0.259 | -3 |
| CC(C)c1nc2c(n1C)CCN(CC(=O)Nc1nccs1)C2 | -1.5 | 26 |
| CCN(CC)C(=O)CCn1ncc2c(Cl)cccc21 | -1.07 | -23.7 |
| Cc1ccc(CN2CC[C@H]3OCC[C@@H](C(=O)NC4CC4)[C@@H]3C2)o1 | 4.6 | -6.37 |
| Cc1c[nH]cc1C(=O)N1CCN(CCc2cccs2)CC1 | -4.34 | -33.2 |
| Cc1cc(NC(=O)NCCc2ccsc2)n(C)n1 | -9.16 | -21.1 |
| O=C(c1nc(=O)[nH][nH]1)N1CCCC(c2cc(C(F)(F)F)[nH]n2)C1 (stereo not given) | -1.69 | -21.8 |
| c1cnnc(N2CCCC2CNCc2nc3ccccc3o2)c1 (stereo not given) | 7.18 | -25.7 |
| CCn1cc(NC(=O)CCc2ccc3c(c2)OCCCO3)cn1 | -3.45 | -47.1 |
| CCn1nc(C)c2nnn(CC(=O)Nc3c(C)cccc3C)c(=O)c21 | -2.79 | -11.8 |
| Cc1nc(C)c(C(=O)N2CCCC2c2nnc3n2CCCCC3)s1 (stereo not given) | -7.53 | -17.2 |
| O=C(CS(=O)(=O)c1ccccc1Cl)NC1CCCCNC1=O (stereo not given) | -8.65 | 4.72 |
| Fc1ccc(CN2CCC(c3n[nH]c4nccnc34)CC2)cc1F | 0.372 | -8.59 |
| Cc1nccn1-c1cccc(C2CCCN(C(=O)c3cc[nH]n3)C2)n1 (stereo not given) | -0.309 | -32.7 |
| Cc1nc(C(C)(C)NC(=O)Nc2ccccc2)no1 | 0.805 | -0.789 |
| Cn1cnnc1C1CCN(C(=O)CCCOc2ccccc2F)CC1 | 0.819 | -1.48 |

| Structure (SMILES) | Percent Effect [1] [%] | Percent Effect [2] [%] |
| --- | --- | --- |
| CCc1ncc(C(=O)N2CCCCC2Cn2cccn2)s1 (stereo not given) | -4.28 | 15.5 |
| Cn1cc(C(=O)N2CCCC(n3cccn3)C2)c2ccccc21 (stereo not given) | -0.132 | -6.71 |
| CC1CCN(S(=O)(=O)NCCCn2cncn2)CC1 | -2.66 | -6.63 |
| CCN1C[C@H]2CCN(C(C)=O)CC[C@H]2S1(=O)=O | -0.319 | -50.9 |
| Cc1nc(C)n(CC2CCCCN2CC(=O)N(C)Cc2ccco2)n1 (stereo not given) | 1.76 | 3.6 |
| CC(C(N)=O)S(=O)(=O)Cc1cc(Cl)c2c(c1)OCO2 (stereo not given) | -7.47 | 26.2 |
| O=C(CC1CC1)N1CCC2(CC1)CN(c1ncccn1)CCO2 | -1.87 | 5.46 |
| CC(C)c1noc(CN(Cc2cccs2)C2CC2)n1 | -0.416 | -48.4 |
| Cn1cc(CC2CCN(C(=O)NCc3cn4ccsc4n3)C2)cn1 (stereo not given) | -4.64 | -8.11 |
| Cc1noc(C)c1CN1CCc2nn(C(C)C)c(=O)cc2C1 | 7.84 | -14 |
| CC(CNC(=O)Nc1ccc(N(C)C)nc1)Cn1cccn1 (stereo not given) | 5.91 | -40.9 |
| Cc1cc(O)c(OCC(=O)/N=c2\[nH]cc(C)s2)cn1 | -2.4 | -6.58 |
| Cc1ccc(C(=O)N2CCN(C(=O)NC(C)Cn3ccnc3)CC2)o1 (stereo not given) | -1.92 | 17.6 |
| O=C(COc1cccc2c1CCC2=O)NCc1ccccc1F | 10.4 | -7.67 |
| COc1cccc(COCC(=O)N2CCCC(c3cc(C)[nH]n3)C2)c1 (stereo not given) | 1.92 | 28.3 |
| CCn1ccnc1CN1CCN(CCC(=O)NC(C)(C)C)CC1C (stereo not given) | -4.35 | 15.4 |
| CNC(=O)CC1CC2(CCN(Cc3nccs3)CC2)c2ccccc21 (stereo not given) | -1.76 | -4.71 |
| Cn1cccc1C(=O)N1CCN(CC2CC2)c2ncccc2C1 | 2.01 | -11.1 |
| Cc1nn(CC(C)C)c(N(C)C)c1CNCc1cccnc1N(C)C | 0.161 | 24.5 |
| Cc1nc(CNC(=O)NCC(O)c2ccc(F)cc2F)cs1 (stereo not given) | -6.13 | -21.6 |
| O=C(CCCc1ncc(-c2ccccc2)o1)N1CCN(CCO)CC1 | -1.6 | -44.5 |
| CCN1CCC(NC(=O)CN2CCCCC2Cn2cc(C)cn2)CC1 (stereo not given) | -0.102 | -21.7 |
| CC(C(=O)NCc1ccc(N2CCNC(=O)C2)cc1)n1cncn1 (stereo not given) | 3.94 | -118 |
| O=C(COCc1ccccc1)N1CCC(OCc2cccnc2)CC1 | -4.62 | 11.5 |
| Cc1cnn(CCNCc2nc(COc3ccc(F)cc3)no2)c1 | -1.72 | 16.3 |

| Structure (SMILES) | Percent Effect [1] [%] | Percent Effect [2] [%] |
| --- | --- | --- |
| O=C(CCNC(=O)c1ccoc1)Nc1c(F)cccc1F | 4.76 | -4.74 |
| CC(C)(C)c1nnc(CN2CCN(S(C)(=O)=O)CC2)o1 | 1.17 | -26.2 |
| O=C1CCCc2nccc(-c3ccccc3)c21 | 1.6 | -14.1 |
| CCCN(CC)C(=O)c1cc2c(c3ccccc3n2C)n1C(=O)N(C)C | 6.03 | 2.44 |
| CC1CCCN(CC(=O)N2CCC(c3ncc4c(n3)CCNC4)CC2)C1 (stereo not given) | -2.22 | -1.44 |
| CCn1cc(CN(C)S(=O)(=O)c2ccc(NC(C)=O)cc2)cn1 | 2.64 | -65.2 |
| CCN1CCN(Cc2coc(-c3cccc(F)c3)n2)CC1 | -7.31 | -35.5 |
| Cc1cnn(CC2CCCCN2CCC(=O)Nc2cc(C)on2)c1 (stereo not given) | 1.03 | 5.5 |
| O=C1CC(c2cccc(O)c2)c2c(c(C(=O)O)cn2-c2ccccc2)N1 (stereo not given) | 22.9 | -12.9 |
| CCN(CC)C(CNC(=O)c1ccc(S(C)(=O)=O)cc1)c1ccco1 (stereo not given) | -0.521 | -4.44 |
| Cc1ccc(NC(=O)N(C)Cc2cnn(C)c2)cc1OCC(F)F | 5.84 | -4.22 |
| O=C(Cn1ccc2ccc(Br)cc21)NC[C@@H]1CCCN2CCCC[C@H]12 | -3.66 | -42.1 |
| CCCc1nc(CN2CCN(Cc3noc(CCC)n3)CC2)no1 | -5.2 | -39.2 |
| CC(C)CCN1CN=C(NS(=O)(=O)c2ccc(F)cc2)NC1 | -1.13 | -27.2 |
| O=C(c1cnc(-c2cccs2)s1)N1CCCN2CCCC2C1 (stereo not given) | 8.86 | 1.08 |
| Cc1ccc(C(=O)N2CCC3(CC2)CCN(CCN(C)C)C3=O)cn1 | -4 | -1.78 |
| Cc1cccc(NC(=O)N2CCCn3cnc(CN4CCCC4)c3C2)c1 | -3.25 | -16.8 |
| Cc1n[nH]c(C)c1C1CCCN1C(=O)CNC(=O)C(C)(C)C (stereo not given) | 1.09 | -19.5 |
| CCc1ccc(CN2CCC3(CC2)NC(=O)CC3c2ccncc2)o1 (stereo not given) | 7.7 | -9.95 |
| Fc1ccc(CN2CCO[C@H]3[C@H](OCCN4CCCC4)CC[C@@H]32)cc1 | 2.94 | -20.2 |
| O=C(c1cncc(Br)c1)N1CCC(O)(Cn2ccc3ccncc32)CC1 | 3.38 | -12.7 |
| Cc1nc(C2CCCN2CC(=O)N(Cc2ccsc2)C2CC2)no1 (stereo not given) | 0.787 | 0.717 |
| c1cncc(OCc2noc3c2CN(Cc2ccoc2)CC3)c1 | 2.82 | -31.1 |
| Cc1nc(O)cc(C2CCN(Cc3cccc(F)c3F)C2)n1 (stereo not given) | -1.21 | -17.9 |
| COc1cccc(S(=O)(=O)N2CCn3cnc(COCC4CC4)c3C2)c1 | 6.08 | 1.15 |
